Assay outcomes as filed in PubChem.
Most compounds without a hit are left out; they make up all but 20% or so of the library.
Shiga toxin inh: A qHTS for Small Molecule Inhibitors of Shiga Toxin; 290,000 compounds, 9.2% hits; inhibition, % at 38.7 µM; Vero cells, Shiga toxin protein synthesis inhibition reporter; in the data active = inhibition mostly above about 28%, no sharp cut-off; inactive = mostly below about 43%; also: 0% is about no effect
Pf growth 96h: Primary qHTS for delayed death inhibitors of the malarial parasite plastid, 96 hour incubation; P. falciparum luciferase reporter growth, 96 h; 320,000 compounds, 6.9% hits; AID 504834, 2011; Potency, µM (top dose mostly 28.7 µM), inactives show at the highest dose activity change, negative = inhibition, hits mostly inhibitors; also: potency is read from the fitted curve at half-maximal effect; % is scaled to controls: 0 for no effect and ±100 for the full control effect
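Two-generation exposure (96 h) targets delayed-death phenotype. Reporter parasites carrying integrated firefly luciferase, in red cells at 2% hematocrit and 0.05% parasitemia final, kept at 37 C, 5% CO2; luminescence loss indicates inhibition.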
CHX counter: Cycloheximide Counterscreen for Small Molecule Inhibitors of Shiga Toxin; 300,000 compounds, 12% hits; cell reporter, cycloheximide protein synthesis inhibition counterscreen; max response, %; in the data active = max response mostly above about 13%, no sharp cut-off; inactive = mostly below about 14%; also: read at 38.3 µM for the half of the compounds with a filed dose; 0% is about no effect
Pf growth 48h: Primary qHTS for delayed death inhibitors of the malarial parasite plastid, 48 hour incubation; 310,000 compounds, 5.9% hits; P. falciparum luciferase growth in erythrocytes, 48 h; Potency, µM (highest dose often 28.7 µM), without a hit: at the top dose activity change, negative = inhibition, hits mostly inhibitors; also: potency is read from the fitted curve at half-maximal effect; % is scaled to controls: 0 for no effect and ±100 for the full control effect
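Erythrocytes infected with P. falciparum carrying an integrated firefly luciferase reporter (2% hematocrit, 0.1% parasitemia final) were exposed to compounds in RPMI 1640 with 0.5% Albumax at 37 C, 5% CO2. Growth inhibition was scored as reduced luminescence.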
HCMV antiviral: qHTS Assay for inhibitors of the human cytomegalovirus (HCMV) | HFF cells, HCMV-luciferase reporter, 72 h; active compounds read low | activity change, negative = inhibition, % at 57.5 µM | 410,000 compounds, 4.5% hits | AID 1259415, 2018; in the data active = activity change below about -60%; inconclusive = no clear call, values can overlap the other calls; inactive = above about -39%; also: % is scaled to controls: 0 for no effect and ±100 for the full control effect
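Inhibition of viral replication was scored as loss of reporter luminescence in HFFs infected with HCMV-luciferase (MOI 1 PFU/cell) for 72 h; compounds tested at 2 doses, normalized to buffer and Salinomycin controls.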
* hit, by the source's call; ? = inconclusive; / = not tested or not shown; + = active, no number; ! = a repeat was not active; [ ] = remark or other dose. Unless noted, calls follow the shape of the dose curve; as a rule, active = well fitted inhibition curve with a large enough effect; inconclusive = small, poorly fitted or top-dose-only effect, or another doubt; inactive = no such curve, though single readings can be large or run the other way.

SMILES	Shiga toxin inh	Pf growth 96h	CHX counter	Pf growth 48h	HCMV antiviral
COc1ccc(C(=O)NN/C=C/C(=O)c2ccc(Br)cc2)cc1	/	/	/	/	48.7
CNc1cnn(-c2ccc(C)cc2)c(=O)c1Cl	81.3*	190.3%	40.0*	241.4%	38.7
Cc1ccc(C)c(NC(=O)c2nn(C)c3c2CS(=O)(=O)c2ccccc2-3)c1	/	/	/	/	-14.9
CC1CCCCC12NC(=O)N(CC(=O)N1CCc3ccccc3C1)C2=O (stereo not drawn)	/	30.5%	/	2.0%	-24.3
O=c1c2ccccc2nc(CSc2ncnc3nc[nH]c23)n1-c1ccccc1	-1.3	/	-3.0	10.3%	-5.0
O=C1CCCN1CCCNc1ncnc2c1cnn2-c1ccc(Cl)cc1	28.5*	27.0%	27.6*	84.6%	20.3
O=C(NCc1ccc(C(=O)O)cc1)OCc1ccccc1	-3.4	?	-1.5	12.7%	61.0
COc1ccc(C(=O)NC(=S)N2CCNC(=O)C2)cc1Br	-2.2	-18.4%	-6.7	1.0%	-2.8
COC(=O)C1=C(C)N(Cc2ccccc2)C(=NCc2ccc(OC)cc2)N[C@H]1c1cccc(F)c1	-7.6	?	-2.6	?	?
COCCNC(=O)C(C)(C)n1cc(-c2ccc(OC)c(OC)c2)cn1	/	/	/	/	4.7
CCOC(=O)C1(CCCc2ccccc2)CCN(C(=O)C2CCCN(C(N)=O)C2)CC1 (stereo not drawn)	-3.9	13.1µM*	-1.5	?	-35.6
CC(C)(C)c1ccc(CSc2ccc(S(=O)(=O)N3CCOCC3)cn2)cc1	/	?	/	10.4µM*	?
O=C(N/N=C/c1ccc(N2CCOCC2)cc1)C1CC1	45.2*	48.4%	15.3	40.7%	-14.5
Cc1cccc(NC(=O)CSc2nc(-c3ccccc3)cc(=O)[nH]2)c1C	/	/	/	/	-12.9
CCOc1ccc(/C=N/NC(=O)c2ccccc2Cl)cc1CN1CC2CC(C1)c1cccc(=O)n1C2 (stereo not drawn)	/	-23.4%	/	8.28µM*	-3.6
COc1ccc(N(CC(=O)NCC2CCCO2)C(=O)CCC(=O)Nc2nccs2)cc1 (stereo not drawn)	/	/	/	/	10.0
Clc1ccc(OCc2nn3c(-c4ccco4)nnc3s2)cc1	6.2	-23.2%	11.6	14.7µM*	45.0
O=C(Nc1ccccc1)C1C2CCC3C(CCC21)C3(Cl)Cl (stereo not drawn)	-5.2	21.4%	1.6	?	-20.2
CC(C)(C)c1ccccc1N=Cc1ccc2ccccc2n1	-6.2	41.1%	-1.1	5.8%	-27.3
NC(=O)c1ccc[n+](CC(=O)Nc2ccccc2C(=O)O)c1	-6.3	29.8%	1.3	-8.6%	-20.3
COC(=O)C1=C(C)N(Cc2ccccc2)C(=NCc2ccco2)N[C@H]1c1cccc(F)c1	/	/	/	/	1.4
c1csc(-c2cn3ccc4ccccc4c3n2)c1	-18.1	105.2%	1.0	0.262µM*	160.2
COc1ccc2oc(CS(=O)c3ccccc3)c(C(=O)O)c2c1 (stereo not drawn)	4.5	?	-0.4	21.5%	-18.4
O=C(N[C@@H](Cc1ccc(O)cc1)C(=O)O)c1ccc(C(F)(F)F)cc1	0.9	10.9%	-1.3	39.8%	?
COc1ccc2oc(=O)c(-c3csc(Nc4ccc(O)cc4)n3)cc2c1	84.5*	-15.6%	46.0*	?	?
SMILES	Shiga toxin inh	Pf growth 96h	CHX counter	Pf growth 48h	HCMV antiviral
Cc1nc2cc(NC(=O)Nc3ccc(N4CCOCC4)cc3)ccc2n1C	-5.5	/	-0.4	-3.6%	-63.4*
COC(=O)c1ccc(-c2ccc(Cl)cc2)nc1C	36.7*	406.5%	94.5*	495.8%	56.9
CCCCn1c(N)c(N(CC(C)C)C(=O)C2CC(=O)N(c3ccc(C)cc3)C2)c(=O)[nH]c1=O (stereo not drawn)	/	-0.9%	/	?	-88.7*
Cc1[nH]c2ccccc2c1/C=C(\C#N)C(=O)NC1CC1	129.2*	106.3%	55.1*	41.6%	31.2
O=C(COc1ccc(Cl)cc1Cl)NC(=S)Nc1ccc(CN2CCOCC2)cc1	6.6	23.9%	1.0	16.3%	-2.3
O=C(CC1C(=O)NCCN1CCCc1ccccc1)NCCc1ccccc1Cl (stereo not drawn)	-8.3	?	-0.6	13.1µM*	-39.7
Cc1ccc(NC(=O)Cn2c(=O)n(Cc3nc(C)no3)c(=O)c3ccccc32)c(Cl)c1	/	/	/	/	-11.3
c1cnc2c(c1)ccc1cccnc12	28.8	3.29µM*	+!	5.86µM*	-98.9*
CCOC(=O)c1nnn(-c2nonc2N)c1-c1cccc2ccccc12	-13.2	5.22µM*	-2.2	3.29µM*	69.9
Cc1cc(C(=O)COC(=O)c2cc(O)c3ccccc3c2O)c(C)n1CC1CCCO1 (stereo not drawn)	25.5	?	14.4*	?	/
COc1ccc(OC)c(NC(=O)COC(=O)/C=C/c2ccc(Cl)cc2)c1	-7.8	0.0%	-1.9	44.7%	-3.3
COc1ccccc1N1CCN(C(c2ccc(Cl)cc2)c2nnnn2C(C)(C)C)CC1 (stereo not drawn)	-13.7	?	-2.8	6.57µM*	-65.8*
O=C(/C=C/c1ccc(O)c(O)c1)OCCc1ccccc1	80.0*	/	63.6*	/	-10.2
Cc1nccn1CC(=O)N/N=C/c1cc(Br)cs1	4.1	20.8%	-0.3	14.7%	-20.7
Cc1cccc(NC(=O)CN(C)S(=O)(=O)c2cccs2)c1	100.7*	/	15.5*	38.7%	4.9
Cc1cc(C)c2c(CC(=O)NNC(=O)c3ccccc3)coc2c1	-4.4	-17.4%	-1.5	5.8%	2.9
C/C(CC(=O)Nc1ccc(OCc2ccccc2)cc1)=N\NC(=O)C(=O)Nc1ccc(C)c(Cl)c1	16.1	0.0%	15.6	-4.2%	?
CNC[C@@H]1OCc2ccccc2-c2c(n(C)c3ccccc23)C(=O)N([C@H](C)CO)C[C@@H]1C	/	/	/	/	-2.7
S=C(NCc1ccccn1)Nc1ccc(Cl)c(Cl)c1	15.8	?	27.9	?	11.1
CCCCCCCCOC(=O)C1=C(C)Nc2nnnn2C1c1cccs1 (stereo not drawn)	-4.9	/	-4.2	/	18.5
CC(Oc1cccc(Cl)c1)C(=O)Nc1cc(S(=O)(=O)N2CCCCC2)ccc1N1CCOCC1 (stereo not drawn)	/	10.4µM*	/	10.4µM*	-0.5
COc1ccccc1N1CCN(C(=O)c2cc3c(=O)n(Cc4cccnc4)ccc3nc2C)CC1	/	/	/	/	9.7
COc1cc2c(cc1[N+](=O)[O-])-c1ccc([N+](=O)[O-])cc1C2=NO	/	/	/	/	-94.1*
COc1ccccc1C(=O)NC(=O)Nc1cccc(Cl)c1	130.1*	?	48.9*	63.0%	370.1
CCC(=O)N1CCC2(CC1)Oc1ccc(F)cc1C(=O)C21CC(c2cccnc2)=NO1 (stereo not drawn)	17.3	27.0%	-1.8	48.4%	3.4
C=Cc1ccc(Cn2c(C(=O)O)c(CNCc3cccs3)c3ccc(C)cc32)cc1	/	/	/	/	-6.3
O=c1n(Cc2ccccc2)nc2n1-c1cc(Cl)ccc1OC2	/	/	/	/	17.8
